Source: PubChem
GCN5L2 inh: inhibitors of human GCN5L2 histone acetyltransferase. Q92830. GCN5L2 HAT assay, ThioGlo1 CoA-SH fluorescence. Potency, µM (doses to about 58.9 µM), inactives show at the highest dose activity change, negative = inhibition, most hits filed as inhibitors. 0.21% of 390,000 active. AID 504327
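Free CoA generated was detected with ThioGlo1 (50uM) fluorescence at Ex340nm/Em540nm, read immediately and after 20 min at room temperature. Enzyme, 20 nM in HEPES pH 7.5 buffer, saw compounds 15 min before adding 75uM H3(1-25) peptide and 70uM acetyl-CoA.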
TDP1 inh: blocks human tyrosyl-DNA phosphodiesterase 1; Q9NUW8; recombinant TDP1, AlphaScreen DNA substrate cleavage; Potency, µM (titrated, usually from 130 µM), for inactives: at the top dose activity change, negative = inhibition, most hits filed as inhibitors; 0.28% of 350,000 active; note: nearly all actives have a fitted effect of over 40% in size
Target sequence (Q9NUW8 whole entry, looked up): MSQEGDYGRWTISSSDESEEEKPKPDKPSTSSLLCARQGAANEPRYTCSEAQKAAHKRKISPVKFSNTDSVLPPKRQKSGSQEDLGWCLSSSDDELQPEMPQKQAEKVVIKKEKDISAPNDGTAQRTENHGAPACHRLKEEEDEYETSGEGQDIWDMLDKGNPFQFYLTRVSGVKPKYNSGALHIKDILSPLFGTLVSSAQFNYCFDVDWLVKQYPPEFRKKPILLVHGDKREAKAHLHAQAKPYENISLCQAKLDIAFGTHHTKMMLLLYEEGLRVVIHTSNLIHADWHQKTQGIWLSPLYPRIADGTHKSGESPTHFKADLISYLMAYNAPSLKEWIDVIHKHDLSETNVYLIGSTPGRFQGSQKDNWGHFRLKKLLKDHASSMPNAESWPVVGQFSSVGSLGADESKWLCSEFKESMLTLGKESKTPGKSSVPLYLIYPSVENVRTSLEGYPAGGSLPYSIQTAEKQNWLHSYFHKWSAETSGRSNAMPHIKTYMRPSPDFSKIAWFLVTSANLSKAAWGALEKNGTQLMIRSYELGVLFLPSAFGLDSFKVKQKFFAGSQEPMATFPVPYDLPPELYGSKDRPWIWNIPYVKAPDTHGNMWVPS
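Steps: enzyme plus compound, 15 min RT; add biotin/phosphotyrosine-FITC oligonucleotide (15 nM final), react 5 min; add donor/acceptor beads (10 ug/ml final), 10 min; read AlphaScreen. Tdp1 at 1 nM final.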
DT40 TDP1 no CPT: qHTS for Inhibitors of human tyrosyl-DNA phosphodiesterase 1 (TDP1): qHTS in cells in absence of CPT; DT40 Tdp1-/- hTDP1 cells, no CPT, ATP luminescence, 48 h; Potency, µM (doses to about 46.2 µM), for the others: at the highest dose activity change, negative = growth inhibition, hits mostly inhibitors; 15% of 420,000 active; AID 686978, 2013; note: nearly all actives have a fitted effect of over 55% in size
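Stably hTDP1-transfected Tdp1-null chicken DT40 cells were treated with library compounds minus camptothecin and grown for at least 48 hr at 37 °C, after which cellular ATP was quantified by luminescence.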
PLK1 PBD block: blocks phosphopeptide binding to human PLK1 polo-box domain; P53350; 2.8% of 360,000 active; Plk1 PBD binding of FITC phosphopeptide, fluorescence polarization; Potency, µM, for the others: max response, negative = inhibition, usual class: inhibitors; note: series mostly up to about 57 µM; nearly all actives have a fitted effect of over 65% in size
VDR inhibitor: vitamin D3 receptor (human) inhibition. P11473. VDR-SRC2-3 peptide fluorescence polarization, 2 h. 0.93% of 400,000 active. Potency, µM, for the others: max response, negative = inhibition, most hits filed as inhibitors
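Inhibition of the VDR/SRC2-3 peptide interaction is quantified by fluorescence polarization. Compounds (23 nl, pintool) incubate with the reagents for 2 hours at ambient room temperature.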
TDP1 cell CPT: growth inhibition of DT40 Tdp1-/-;hTDP1 cells with camptothecin (screen for TDP1 inhibitors). Potency, µM (series often up to 46.2 µM), without a hit: at the top dose activity change, negative = growth inhibition, most hits filed as inhibitors. AID 686979. chicken DT40 Tdp1-/-;hTDP1 cells + 20 nM CPT, ATP luminescence, 48 h. 12% of 420,000 active; note: nearly all actives have a fitted effect of over 55% in size
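Chicken DT40 Tdp1-/- cells stably complemented with human TDP1 were seeded at 400 cells/well in medium containing 20 nM camptothecin, exposed to pin-transferred compounds, and grown at 37 °C for at least 48 hr. Viability was read as ATP luminescence.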
Starred values were filed as active, the others as inactive; ? = inconclusive; . = no result given; [ ] = dose if it differs, or a comment. A selection: hits, their analogues and other compounds. The true share with any hit is near 18%. Calls come from the whole dose curve; as a rule, active = well fitted curve in the direction sought with a large enough effect; inconclusive = small, poorly fitted or top-dose-only effect, or another doubt; inactive = no such curve, though single readings can be large; an effect the other way counts as inactive or inconclusive. % is set by controls: 0 for no effect and ±100 for the full control effect; potency is the fitted concentration of half-maximal effect.

SMILES	GCN5L2 inh	TDP1 inh	DT40 TDP1 no CPT	PLK1 PBD block	VDR inhibitor	TDP1 cell CPT
N#Cc1cnn(-c2nc3sc4c(c3c(=O)[nH]2)CCCC4)c1N	-3%	5%	15µM*	-17%	19%	21µM*
CC(C)OC(=O)c1ccc2nc3ccccc3nc2c1	4%	.	?	-4%	-2%	1%
Cc1ccc(C(=O)N2CCc3ccccc32)cc1[N+](=O)[O-]	-15%	.	-20%	30µM*	-10%	-1%
Cc1ccc2cc3c(nc2c1)OCC3	-2%	-2%	-5%	-2%	3%	-13%
CN1/C(=C\C(=O)c2ccco2)C(C)(C)c2ccccc21	-7%	-7%	3.7µM*	5%	?	2.6µM*
CCOCc1c(C(=O)N2CCN(CCOc3ccc(Cl)cc3)CC2)oc2ccccc12	-12%	-1%	15µM*	-8%	4%	?
CCN(CC)c1ccc(/C=N/Nc2nc(C)cc(=O)[nH]2)c(O)c1	-13%	8%	0.021µM*	7%	-1%	0.021µM*
CC(C)c1ccc(CNc2nc(NCC3CC3)nc3ccsc23)cc1	.	.	10µM*	0%	.	9.2µM*
CCc1nc2ccc(C(=O)NCCCn3ccnc3)cn2c1N(C)Cc1cc2ccccc2s1	.	.	16µM*	-13%	.	?
O=C(CSc1nnc(SCc2ccccc2Cl)s1)N/N=C/c1c[nH]c2ccccc12	-4%	2%	?	6%	-18%	26µM*
CCOc1ccccc1CN1CCCC(c2nc(C)ncc2-c2ccc(F)cc2)C1 (configuration not stated)	.	.	18µM*	.	.	?
COc1cccc(CN2C(=O)c3ccccc3NC2c2ccc(OC)c(COc3ccc(NC(C)=O)cc3)c2)c1 (configuration not stated)	.	1%	.	.	.	.
Oc1ccc2nnc3c(Br)cnn3c2c1	2%	.	-5%	?	-13%	-8%
Cc1cc(-c2ccc(C)c(S(=O)(=O)Nc3cccc(CN4CCCC4)c3)c2)on1	-17%	2%	-13%	-3%	-1%	-14%
Cc1ccc(C)c(NC(=O)CN2C(=O)C3(SCC(=O)N3c3ccc(C)c(C)c3)c3ccccc32)c1 (configuration not stated)	-9%	3%	18µM*	.	7%	?
NC(=O)C1CCN(C(=O)c2ccc(NS(=O)(=O)/C=C/c3ccccc3)cc2)CC1	.	.	-23%	2%	.	0%
C1=C(CCNc2ncnc3nc[nH]c23)CCCC1	1%	3%	15µM*	2%	-3%	13µM*
CCOC(=O)N1CCC(N2CCCC(C(=O)c3cc(C)c(OC)c(C)c3)C2)CC1 (configuration not stated)	?	2%	-27%	-1%	8%	-20%
O=C(O)c1cc2cc(Cl)cc(Cl)c2oc1=O	-12%	-6%	-27%	?	-5%	?
COc1ccc(CCNC(=O)CSc2nc(C)cc(C)n2)cc1OC	4%	-8%	11%	4%	5%	7%
Cc1cccc(CN2CCN(CC(=O)Nc3c(C)cccc3C)S2(=O)=O)c1	-6%	-6%	16µM*	.	14%	?
CC(C)=CCC/C(C)=C/CO/N=C1/C[C@@H](O)[C@@H](O)[C@@H]2[C@@H]3C(=O)N(Cc4ccccc4)C(=O)[C@H]3CC[C@@H]12	.	5%[21 µM]	.	.	.	.
Cc1ccccc1CNC(=O)Cc1ccc(NC(=O)N2CCCCc3ccccc32)cc1	4%	8%	18µM*	.	3%	?
COc1cccc(N2CCN(CC(=O)Nc3ccccc3C(=O)NCCc3ccccc3)CC2)c1	-7%	0%[56.1 µM]	18µM*	2%	1%	21µM*
C=CCN1C(=O)C2(OCCCO2)c2cc(Cl)ccc21	-10%	1%	3%	-3%	1%	-15%
SMILES	GCN5L2 inh	TDP1 inh	DT40 TDP1 no CPT	PLK1 PBD block	VDR inhibitor	TDP1 cell CPT
COc1ccc(C(=O)N2CCC3(CC2)CCN(C(c2ccccc2)c2ccccc2)CC3)cc1	-15%	.	-16%	.	-18%	-8%
CC(C)(C)Nc1c2ccccc2nc2ccccc12	-1%	.	18µM*	-8%	-3%	21µM*
Cc1ccnc(NS(=O)(=O)c2cc(C(F)(F)F)ccc2Cl)c1	-10%	6%	.	.	.	.
COc1ccccc1C(=O)Nc1cccc2cccnc12	1%	-6%	?	-6%	23%	?
Cc1c(CCOC(=O)CC23CC4CC(CC(C4)C2)C3)sc[n+]1CC(=O)c1ccccc1	-5%	3%	15µM*	5%	-13%	21µM*
CCOc1cc(-c2cc(-c3ccc(N)cc3)nc(N)c2C#N)ccc1O	-13%	-1%	18µM*	-24%	-12%	15µM*
O=C(CSc1oc(-c2ccccc2)nc1S(=O)(=O)c1ccccc1)c1ccccc1	-4%	6%	15µM*	.	2%	12µM*
CSc1ccccc1NC(=O)C1CC(c2ccccc2Cl)=NO1 (configuration not stated)	-17%	-16%	?	?	?	?
O=C(CSc1nc2ccc(NC(=O)CSc3nnnn3-c3ccccc3)cc2s1)Nc1ccccc1	-14%	0%	?	-2%	-15%	16µM*
O=C(NCCCN1CCN(Cc2ccccc2)CC1)C1CCN(c2nnc(-n3cccc3)s2)CC1	-4%	7%	26µM*	-7%	11%	?
CCN(CC)S(=O)(=O)c1ccc(N2CCOCC2)c(NC(=O)COc2ccc(Cl)cc2)c1	-13%	2%	?	-5%	19%	?
Nc1ncnc2[nH]c(=O)[nH]c12	-10%	1%[56.1 µM]	17%	.	11%	-7%
C[C@H](NC(=O)OC(C)(C)C)c1nnc(SCc2ccc(Cl)cc2Cl)o1	-1%	-10%	.	.	-6%	.
O=C(C1CCCN(S(=O)(=O)c2ccc(Br)s2)C1)N1CCCCCC1 (configuration not stated)	.	-4%	15µM*	-8%	5%	21µM*
COc1ccc(N(C(=O)c2ccc(C(C)(C)C)cc2)S(=O)(=O)c2ccc(Cl)cc2)cc1	-9%	-9%[12.3 µM]	21µM*	.	-6%	?
Cc1ccc(N(C)C(=O)C2CCN(S(=O)(=O)c3cn(C)cn3)CC2)cc1	1%	1%	-10%	.	6%	0%
COc1ccccc1NC(=O)CN1CCN(C2c3ccccc3-c3ccccc32)CC1	-8%	7%	21µM*	1%	0%	18µM*
CC1=C(Nc2ccc(C(=O)O)cc2)C(=O)c2ccccc2C1=O	-5%	.	?	?	-10%	?
COc1ccc(-c2cc(C(F)(F)F)nc(NCc3ccccc3)n2)cc1OC	-11%	-15%	21µM*	.	-9%	?
